These entries were drawn from the full list.
aSyn 5UTR act: Activators working through SNCA 5'UTR binding (MLPCN). 300,000 compounds, 7.1% hits. alpha-synuclein 5'UTR reporter, activators screen. activity score, % (tested at 7.5 µM), hits read low. AID 1814; in the data active = activity score below about -60%
An asterisk follows results filed as active.

SMILES	aSyn 5UTR act
CC(C)c1ccc(S(=O)(=O)c2cc3cc(Br)ccc3oc2=O)cc1	-63*
O=C(Nc1nc2c(F)cccc2s1)C1CC1	-111*
CCC1CCc2c(sc(NC(=O)c3cccnc3)c2C(N)=O)C1 (stereo not drawn)	-99*
O=C(Cc1ccccc1)Nc1ccc(NC(=O)c2ccco2)nc1	-149*
Cc1ccc(OCc2nc(-c3ccccc3)no2)cc1	-122*
COc1ccc(C(=O)/C=C/c2ccc(C)cc2)c(OC(=O)c2ccc([N+](=O)[O-])cc2)c1	-87*
COc1cc(C2NC(=S)NC(C)=C2C(=O)Nc2ccc(C)cc2)ccc1O (stereo not drawn)	-171*
CN1N=C(/C=C/c2ccccc2)CCC1=O	-134*
Cc1cccc(N=Nc2ccc(O)c3ncccc23)c1	73
COc1ccc(NC(=O)Nc2nnc(-c3cccs3)s2)cc1	-113*
C#CC(=O)N(c1ccc(OC)cc1OC)C(C(=O)NC1CCCC1)c1cccs1 (stereo not drawn)	92
Cc1cccc(-c2cc3nc(C)cc(C)n3n2)c1	-235*
COc1cc2c(c(OC)c1OC)-c1ccc(OC)c(=O)cc1C(NC(C)=O)CC2 (stereo not drawn)	75
O=C(CSCc1ccccc1)Nc1ccc(Cl)cn1	-134*
O=C(Nc1ccccc1)C1=C[C@@H](c2ccc(C(F)(F)F)cc2)C[C@@H](OCCCCO)O1	-95*
CCc1ccc2c(COC(=O)c3n[nH]c4ccccc34)cc(=O)oc2c1	-175*
CCOC(=O)c1ccccc1NC(=O)Cn1c(-c2nonc2N)nc2ccccc21	73
CCOC(=O)c1sc(NC(=O)c2sccc2C)cc1C	-82*
O=C(NC(C(=O)c1ccccc1)N1CCCCC1)c1ccccc1 (stereo not drawn)	-87*
O=C(Nc1ccccn1)c1ccc(NC(=O)c2ccco2)cc1	-141*
O=C(COc1ccc2oc(-c3ccccc3)cc(=O)c2c1)NCc1ccco1	-127*
CCc1ccc(-c2cc(-c3n[nH]c(=S)n3CC)c3ccccc3n2)cc1	-69*
Oc1ccc(-c2nc3ccccc3s2)cc1	-68*
COc1ccc(Nc2oc(-c3ccc(F)cc3)nc2C#N)cc1	-233*
O=C(/C=C/c1ccccc1)Nc1ccc(Cl)cn1	-95*
SMILES	aSyn 5UTR act
C/C(=N\NC(=O)c1ccc(Br)cc1)c1ccccc1	-158*
O=C(O)c1ccc(N=Nc2c(O)[nH]c3ccc(Br)cc23)cc1	-188*
COc1cccc(/C=N/NC(=O)c2cccs2)c1	-137*
Cc1ccc(C2=[N+]([O-])C3(CCCCC3=O)N(O)C2(C)C)cc1 (stereo not drawn)	49
N/C(=N\OC(=O)c1cccc(Cl)c1)c1ccncc1	-87*
Fc1ccc(CSc2nnc(-c3ccco3)o2)cc1	-117*
COC(=O)c1sc2nc3c(cc2c1N)C(=O)CC(C)(C)C3	-69*
CC1(C)N=C(N)N=C(N)N1c1ccccc1	99
CCOc1ccc(OCc2cccc(C(=O)N3CCCCCC3)c2)cc1	76
Cc1ccc(N2C(=O)/C(=C/c3ccco3)SC2=S)cc1	-94*
C/C(=N\NC(=O)c1ccc(C)cc1)c1c(C)[nH]n(-c2ccccc2)c1=O	67
O=C(NNC(=S)Nc1ccccc1)c1cccs1	-231*
CCCCNC(=O)C1CCN(Cc2ccc(OCc3ccccc3)cc2)CC1	-219*
CCOC(=O)c1ccc(NC(=S)N(CCN(C)C)Cc2cccs2)cc1	53
COc1ccc(-c2csc(N3CCSCC3)n2)cc1	-225*
O=C(O)CCC(=O)Nc1sc2c(c1C(=O)Nc1ccccc1)CCCCC2	-78*
COc1ccccc1NC(=O)c1ccc2nsnc2c1	-112*
CN(CCc1cnn(C)c1)Cc1cn[nH]c1-c1ccc(-c2ccccc2)cc1	-84*
Nc1ccc(C(=O)N/N=C/c2ccccc2)cc1	-140*
C/C(=N\N=c1/sc2ccccc2n1C)c1ccc(N2CCOCC2)cc1	-132*
CCCCOC(=O)/C(=C/c1cn(C)c2ccccc12)NC(=O)c1ccc(OC)cc1	-100*
COc1cccc(NC(=O)c2cccs2)c1	-155*
O=C(Nc1nc(-c2ccco2)cs1)c1ccccc1	-181*
Cc1ccc(Cc2nc(-c3ccccn3)no2)cc1	-95*
CCC(Oc1ccccc1)C(=O)Nc1nc2ccccc2[nH]1 (stereo not drawn)	-66*
SMILES	aSyn 5UTR act
CCNc1nc(N)nc(Oc2ccc(C(=O)OC)cc2)n1	-71*
O=C(Nc1ccc2c(c1)Cc1ccccc1-2)c1ccco1	-160*
CCCCCc1ccc(-c2ccc(/C=C/C(=O)O)cc2)nc1	79
O=C(Nc1ccc(NC(=O)c2ccco2)nc1)c1cccc(F)c1	-134*
CCOC(=O)c1cnn(-c2ccc(C(F)(F)F)cn2)c1N	-277*
Cc1ccc(C(=O)c2coc3c2C(=O)C(=O)c2ccccc2-3)cc1	-90*
CCc1c(C)c2ccc(OCC(=O)OC(C)C)c(C)c2oc1=O	-107*
Cc1ccc(/C=N/N2CCN(c3ccccc3)CC2)cc1	-100*
O=C(Nc1ccc(N2CCCCC2)cc1)c1ccccn1	114
Cc1cc2cc(CCNC(=O)c3cccs3)c(=O)[nH]c2cc1C	-149*
O=C(Nc1cccc(C(=O)O)c1)Nc1ccc2c(c1)OCO2	99
CCCc1nn(C)c(C(=O)Nc2ccc(CC)cc2)c1Cl	-74*
N/C(=N\OC(=O)c1ccc(F)cc1)c1ccccc1	-298*
Cc1ccc(O)c(-c2cc(-c3ccccc3[N+](=O)[O-])[nH]n2)c1	-95*
C/C(=N\NC(=O)c1ccccn1)C12CC3CC(CC(C3)C1)C2	-131*
CCN(CC)S(=O)(=O)c1cccc(-c2nc3n(n2)Cc2ccccc2-3)c1	-86*
c1ccc(C2=Nc3ccccc3NC(c3ccccc3)C2)cc1 (stereo not drawn)	-178*
Cc1nc2sc(C(=O)c3ccccc3)c(N)c2c(C)c1C	-68*
Cc1ccc(Nc2cc(-n3cccn3)ncn2)c(C)c1	-170*
CC1(C(=O)OCC(=O)Nc2ccccc2)CC1(Cl)Cl (stereo not drawn)	-69*
Cn1c(SCc2nc3ccccc3s2)nnc1-c1cccs1	-67*
CC(C)OCCCNC(=O)c1ccc(Br)cc1	-73*
Cc1cc(/C=C(\C#N)C(=O)NCc2ccco2)c(C)[nH]1	-64*
O=C1/C(=C/c2ccc(N3CCOCC3)o2)SC(=Nc2ccccc2)N1CCc1c[nH]c2ccccc12	-121*
CN(C)C(=O)c1cc(C(=O)c2ccc(F)cc2F)c[nH]1	-72*
SMILES	aSyn 5UTR act
O=[N+]([O-])c1cccc(N2Cc3ccccc3C2)c1	-113*
Cc1ccc2[nH]c3c(NCc4ccco4)ncnc3c2c1	-203*
COc1ccc(NC(=O)C2C(=O)N(CCO)C3(C)CC2c2ccccc2O3)cc1 (stereo not drawn)	-103*
CCOC(=O)c1cc(-c2ccccc2)nn1Cc1cc(CC)no1	-100*
Cc1ccc2ccc(C3C(=O)c4ccccc4C3=O)nc2c1	-146*
O=C(CSc1ncc(-c2ccccc2)[nH]1)Nc1ccccc1F	-126*
COc1ccc2nc(SCC(=O)C(C)(C)C)[nH]c2c1	-134*
Cc1ccc(-c2nc(-c3cccnc3)no2)c(C)c1	-92*
Nc1cc2nn(-c3ccccc3)nc2cc1Cl	-157*
O=C(NC1CCCC1)c1cc(-c2cccs2)on1	-343*
CCOC(=O)c1ccc(S(=O)(=O)NCCN(CC)CC)cc1	52
COc1ccc(NC(=S)NC(=O)/C=C/c2ccco2)cc1	-91*
